Screening results from PubChem BioAssay.
The list is not random: actives were taken first. Their share in the collection is about 4.1%.
Jurkat NFkB inh = lowers PMA/ionomycin-induced NF-kB signal in Jurkat cells. PMA/ionomycin-induced NF-kB luciferase reporter, luminescence. inhibition, % at 4 µM. 330,000 tested, 0.53% active. AID 435003; in the data active = inhibition above about 50%
Mdm2-MdmX inh = inhibitors of human Mdm2/MdmX interaction; SaOS-2 split-luciferase Mdm2/MdmX complementation, luminescence; inhibition, % at 8 µM; 330,000 tested, 3% active; AID 485346;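 active = inhibition of at least 50% at 8 µM in the primary screen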
Target sequence (O15151 whole entry, looked up): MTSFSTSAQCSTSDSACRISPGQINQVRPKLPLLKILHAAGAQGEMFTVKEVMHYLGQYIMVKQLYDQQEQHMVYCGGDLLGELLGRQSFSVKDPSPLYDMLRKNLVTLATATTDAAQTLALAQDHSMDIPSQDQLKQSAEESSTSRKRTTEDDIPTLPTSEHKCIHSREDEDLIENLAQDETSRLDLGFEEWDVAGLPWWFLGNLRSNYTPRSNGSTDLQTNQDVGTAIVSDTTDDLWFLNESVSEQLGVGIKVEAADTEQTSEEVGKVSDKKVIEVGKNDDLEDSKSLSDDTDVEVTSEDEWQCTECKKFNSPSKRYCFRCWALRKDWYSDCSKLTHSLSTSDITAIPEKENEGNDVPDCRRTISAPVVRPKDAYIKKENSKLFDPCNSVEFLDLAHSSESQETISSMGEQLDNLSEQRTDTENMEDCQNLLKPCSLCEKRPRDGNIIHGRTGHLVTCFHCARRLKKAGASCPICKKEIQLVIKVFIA
Target sequence (Q00987 whole entry, looked up): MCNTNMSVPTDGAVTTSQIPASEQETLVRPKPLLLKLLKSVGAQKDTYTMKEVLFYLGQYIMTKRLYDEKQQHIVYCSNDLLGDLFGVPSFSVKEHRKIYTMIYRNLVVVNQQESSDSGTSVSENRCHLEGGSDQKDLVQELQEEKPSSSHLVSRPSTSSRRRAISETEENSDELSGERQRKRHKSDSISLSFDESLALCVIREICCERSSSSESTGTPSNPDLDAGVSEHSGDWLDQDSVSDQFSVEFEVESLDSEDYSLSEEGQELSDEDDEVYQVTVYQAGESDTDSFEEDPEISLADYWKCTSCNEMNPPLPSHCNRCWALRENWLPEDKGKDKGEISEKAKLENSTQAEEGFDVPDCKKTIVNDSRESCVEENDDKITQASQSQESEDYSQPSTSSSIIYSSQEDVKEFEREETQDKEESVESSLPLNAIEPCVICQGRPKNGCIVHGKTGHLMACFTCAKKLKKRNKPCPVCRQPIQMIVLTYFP
Gli-Sufu block = blocks Gli-Sufu signaling in a luciferase reporter | AID 588413 | Sufu-KO-LIGHT fibroblasts, Gli luciferase reporter luminescence | 340,000 tested, 0.74% active | inhibition, % at 5 µM;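 active = inhibition above about 55%, limit read from the data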
aSyn UTR inh = 5' untranslated region of α-synuclein, MLPCN primary screen; alpha-synuclein 5'UTR reporter, inhibitor activity; inhibition, % (tested at 7.5 µM); 300,000 tested, 0.82% active; AID 1813; in the data active = inhibition above about 60%; inconclusive = no clear call, values can overlap the other calls;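 also: H4 neuroglioblastoma cells stably carrying SNCA 5'UTR luciferase fusion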
697 NFkB inh = lowers PMA/ionomycin-induced NF-kB signal in 697 B cells | 697 B-cell NF-kB luciferase reporter, 16 h | 330,000 tested, 0.33% active | AID 435022 | inhibition, % at 4 µM; in the data active = inhibition above about 35%
KLF5 inh = suppresses KLF5 promoter-driven expression. AID 1700. 290,000 tested, 0.23% active. DLD-1 KLF5 promoter-luciferase reporter, luminescence. inhibition, % at 5 µM;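 active = inhibition above a per-plate limit of that plate's mean compound inhibition plus 3 SD, cut at about 60% in these data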;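 also: higher means less KLF5 promoter-driven luciferase light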
Mdm2-MdmX conf = confirmation of human Mdm2/MdmX interaction inhibitors; inhibition, % at 8 µM; AID 489028; 10,000 tested, 55% active; Mdm2-MdmX binding, luminescent assay; shares compounds with Mdm2-MdmX inh; in the data active = inhibition above about 40%
Full FLuc ctr = inhibits full-length luciferase, flagging false Mdm2/MdmX hits. shares compounds with Mdm2-MdmX inh. SaOS-2 full-length luciferase counterscreen, luminescence. inhibition, % at 8 µM. 6,200 tested, 77% active. AID 504607;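 active = mean inhibition at 8 µM reaching about 37%, which flags the compound as non-specific, limit read from the data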;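 also: p53-null SaOS-2 cells with luciferase driven by a doxycycline-inducible promoter; compound on cells about two nights before reading with doxycycline added after day one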
Large screens that a line does not name were inactive (follow-up assays come after a bar, where shown).

Cc1onc(NC(=O)c2ccc(Cl)cc2Cl)c1Br	none
CC(=O)Nc1ccc(NC(=O)c2cccc(-c3cc4ccccc4oc3=O)c2)cc1	none
O=C(Nc1nc(-c2ccccn2)cs1)c1cc2ccccc2o1	Mdm2-MdmX inh 52 | Mdm2-MdmX conf 55 | Full FLuc ctr 53
O=C(Nc1ccc(F)cc1)c1nc(S(=O)(=O)Cc2ccccc2)ncc1Cl	Mdm2-MdmX inh 96, aSyn UTR inh 67 | Mdm2-MdmX conf 95 | Full FLuc ctr 52
COc1ccc(/C(C)=N/NC(=O)c2cccc(S(=O)(=O)N3CCCC3)c2)c(O)c1	Mdm2-MdmX inh 67.2, aSyn UTR inh 77.6 (no result: KLF5 inh) | Mdm2-MdmX conf 81.2 | Full FLuc ctr inactive
CC(Sc1nnc(NCc2ccccc2)s1)C(=O)Nc1ccc2c(c1)C(=O)c1ccccc1C2=O (centres undefined)	none
O=C1c2cccc3cccc(c23)C(=O)N1CC1CCN(CC(O)COc2ccc3ccccc3c2)CC1 (centres undefined)	Mdm2-MdmX inh 73 (no result: KLF5 inh) | Mdm2-MdmX conf inactive | Full FLuc ctr 52
COc1ccc(OCC(=O)N2CCN(C(=O)c3ccc(F)cc3)CC2)cc1	none
CCc1sc(C(=O)Nc2nc(-c3ccccn3)cs2)cc1C	Mdm2-MdmX inh 64 (no result: aSyn UTR inh, KLF5 inh) | Mdm2-MdmX conf 40 | Full FLuc ctr 37
COc1ccc(CCNc2c3ccccc3nc3ccccc23)cc1OC	Mdm2-MdmX inh 50 | Mdm2-MdmX conf inactive
O=C(CC1C=Cc2ccccc2N1C(=O)c1ccccc1)c1ccccc1 (centres undefined)	none
O=C(NCCCN1CCCC1)c1ccc2c(c1)N(Cc1ccc(F)cc1)C(=O)c1ccccc1S2=O (centres undefined)	none
O=C(Cn1nc(C(=O)O)c2ccccc2c1=O)Nc1ccc2c(c1)C(=O)c1ccccc1C2=O	none (no result: Gli-Sufu block)
COc1ccc(C(C)=O)cc1CSc1ccc2c(c1)OCCO2	none
Cc1ccc(NC(=O)CSc2nc3c([nH]c4ccccc43)c(=O)n2C)cc1	none
COc1cccc(CNC(=O)CSc2nnc3c(n2)[nH]c2ccc(C)cc23)c1	none
CCOC(=O)c1sc(NC(=O)CN(CC(C)C)CC(C)C)c(C(=O)OCC)c1C	Mdm2-MdmX inh 60.7 | Mdm2-MdmX conf inactive
Oc1ccc(/C=N/Nc2cccc3cccnc23)c(O)c1	none
CC1=C(/C=C/C(C)=C/C=C/C(C)=C\C(=O)O)C(C)(C)CCC1	Mdm2-MdmX inh 60 (no result: KLF5 inh) | Mdm2-MdmX conf 49 | Full FLuc ctr 45
CN1Cc2cc(C(=O)c3ccccc3O)cnc2NC1=O	none
O=C(Nc1ccc(OC(F)F)cc1)c1cc(S(=O)(=O)N2CCOCC2)ccc1F	none
N=c1n(Cc2ccccc2)c2ccccc2n1Cc1ccccc1	none
CC1=C(C(=O)Nc2ccc(CC(=O)NCc3ccccc3C)cc2)SCCO1	none
CC1=CC(=O)CC(C)(C)C1(O)/C=C/C(C)=C/C(=O)O (centres undefined)	none
COc1ccc([N+](=O)[O-])cc1COc1ccc2c(-c3ccccc3)cc(=O)oc2c1	Mdm2-MdmX inh 52 | Mdm2-MdmX conf inactive
CCOc1ccc(S(=O)(=O)N2CCN(C(=O)c3cc([N+](=O)[O-])ccc3N3CCOCC3)CC2)cc1	Mdm2-MdmX inh 60 (no result: aSyn UTR inh, KLF5 inh) | Mdm2-MdmX conf inactive
O=[N+]([O-])c1cnc(Sc2ccncn2)s1	Mdm2-MdmX inh 97 | Mdm2-MdmX conf 100 | Full FLuc ctr 52
CCOc1cccc(CN2CCCC(CNC(=O)c3cccc(OC)c3OC)C2)c1 (centres undefined)	none
CN(CC1COc2ccccc2O1)C(=O)CSc1ncccn1 (centres undefined)	none (no result: aSyn UTR inh, KLF5 inh)
CC(C)(C)c1ccc(OCC(=O)N/N=C/c2cc(Br)ccc2OC(=O)c2ccco2)cc1	Mdm2-MdmX inh 82, aSyn UTR inh 83 | Mdm2-MdmX conf 79 | Full FLuc ctr inactive
O=C(c1ccccc1)c1cnc(Nc2ccc(Cl)c(Cl)c2)s1	Mdm2-MdmX inh 70.7 | Mdm2-MdmX conf inactive
CCCCn1c(-c2ccc(F)c(F)c2)nc2cc3[nH]c(=O)c(C(C)C)nc3cc21	none
Cc1ccc(OCC(=O)N/N=C\c2c(C)[nH]n(-c3ccccc3)c2=O)c([N+](=O)[O-])c1	Mdm2-MdmX inh 52 (no result: Gli-Sufu block) | Mdm2-MdmX conf inactive
CCN(c1ccccc1)S(=O)(=O)c1cc(NC(=O)Nc2ccccc2C#N)ccc1Cl	none
CC(C)N(C(=O)[C@H]1C[C@H](CC(=O)NCC23CC4CC(CC(C4)C2)C3)C(=O)N2CCc3c([nH]c4cc(CCC(=O)N(C)C)ccc34)[C@]12C)C(C)C	Mdm2-MdmX inh 81 (no result: Jurkat NFkB inh, aSyn UTR inh, KLF5 inh) | Mdm2-MdmX conf 43 | Full FLuc ctr 60
CN(CC(=O)Nc1ccc(N2CCOCC2)cc1)CC(=O)Nc1ccccc1C#N	none
Cc1nc(CCNS(=O)(=O)c2cccnc2)cs1	none
COc1ccc(NC(=O)CN(c2ccc(F)cc2)S(=O)(=O)c2ccccc2)c(OC)c1	none
C/C(=N\NC(=O)c1nnn(-c2nonc2N)c1-c1cccs1)c1cccc(O)c1	none
COc1ccccc1/C=C/C(=O)c1cc(Br)ccc1OC(=O)c1ccco1	Mdm2-MdmX inh 55 | Mdm2-MdmX conf inactive
CCN1C(=O)/C(=C\N(C)C)NC1=S	none
COCCn1c(SCC(=O)Nc2ccc(F)cc2)nc2c([nH]c3ccccc32)c1=O	none
CC1CCc2nc(N)c(C#N)c(-c3ccncc3)c2C1 (centres undefined)	none
COc1ccc(C(=O)O/N=C(\N)c2ccc(OC)c(OC)c2)c(OC)c1	Mdm2-MdmX inh 75 | Mdm2-MdmX conf inactive
O=C(Nc1nc2cc(Cl)ccc2s1)C1CCCN(S(=O)(=O)c2cccc3cccnc23)C1 (centres undefined)	Mdm2-MdmX inh 58 | Mdm2-MdmX conf inactive
COc1ccc(NC(=O)CSc2nc3c([nH]c4ccccc43)c(=O)n2C)c(OC)c1	Mdm2-MdmX inh 60 | Mdm2-MdmX conf inactive
Cc1ccc(CNC(=O)CN(c2ccc(C)cc2)S(=O)(=O)c2c(C)nn(C)c2C)cc1	Mdm2-MdmX inh 53 | Mdm2-MdmX conf 51 | Full FLuc ctr 63
CC(C)CC1NC(=S)N(Cc2ccccc2)C1=O (centres undefined)	Mdm2-MdmX inh 87 | Mdm2-MdmX conf 82 | Full FLuc ctr 53
COc1ccccc1CN1CCC(CNS(=O)(=O)c2cc(-c3onc(C)c3C)ccc2OC)CC1	Mdm2-MdmX inh 51 | Mdm2-MdmX conf inactive
COc1ccc(NC(=O)c2sc3nc(C)nc(N4CCN(c5ccccn5)CC4)c3c2C)cc1Cl	Mdm2-MdmX inh 51 | Mdm2-MdmX conf inactive
Cc1c(C(=O)NC(=S)Nc2ccc(NC(=O)c3cccs3)cc2)oc2ccccc12	Mdm2-MdmX inh 62 (no result: KLF5 inh) | Mdm2-MdmX conf inactive
O=C(Nc1ccc(Cl)cc1[N+](=O)[O-])c1ccc2c(c1)OCCO2	none
Cc1cccc(NC(=O)Nc2ccc(C#N)cc2)n1	Mdm2-MdmX inh 78 | Mdm2-MdmX conf 67 | Full FLuc ctr 78
COc1ccc(CCC(=O)N(C)CC(=O)Nc2ccc(Cl)c(C(F)(F)F)c2)cc1	none
COc1ccc(S(=O)(=O)N2CC(C(=O)O)Oc3ccccc32)cc1 (centres undefined)	none
